Reference: ChEMBL document CHEMBL3988442, “University of Dundee, Small-Polar-MMV Screening Library” (2021)
In all, about 48,000 compounds went through this assay and about 13,000 (27%) showed an effect of 50% or more. Some of the results follow.

System: Wolbachia pipientis
Assay: Anti-Wolbachia Cell-Based Screen
Type: functional
Design: scale not given: in the data most compounds retested in dose-response had high values
Details: 5 µM

Structure (SMILES)	Percent Effect [%]
O=C1COC2(CCN(Cc3ccco3)CC2)CN1Cc1cccnc1	107.7
Cc1nnc(NCc2ccc(SC(F)F)cc2)o1	-21.33
CC(NCc1nnc2n1CCCC2)c1nc(-c2cccs2)no1 (stereo not given)	-0.8773
CC(C)CNC(=O)Cn1cc(C(N)=O)c(-c2ccccc2)n1	7.305
COCC(=O)Nc1ccc(-c2noc([C@@H]3CCCN3)n2)cn1	10.12
O=C(c1c2c(N3CCCC3)ncnc2n2ccccc12)N1CCOCC1	-6.579
CCN1C(=O)C[C@@H]2[C@@H]1CCN2S(=O)(=O)c1ccccc1	-17.79
CC(C(=O)NCc1ccc2c(c1)OCCO2)n1cncn1 (stereo not given)	116.3
O=C(CN1C(=O)CCC1=O)N1CCOC2(CCOCC2)C1	13.71
CCNC(=O)[C@@H]1C[C@H](N)CN1c1cc(C(F)(F)F)nc(N(C)C)n1	-10.07
COCCCN(CCOC)Cc1nc2c(cnn2C)c(=O)[nH]1	93.22
CCc1cnc(NCC2OCCc3ccccc32)nc1 (stereo not given)	32.64
CC(=O)N1Cc2ccccc2C[C@H]1C(=O)Nc1ccccn1	-1.208
O=C(CC1CC1)N1CCC2(CC1)CN(CCn1cccn1)C(=O)CO2	0.04038
CC(O)CN1CCN(C(=O)c2ccnc(N(C)C)c2)CC1 (stereo not given)	-11.32
CCc1nccn1C1CCCN(C(=O)Cc2cn3ccsc3n2)C1 (stereo not given)	106.2
Cc1cc(-c2cnn(CCNC(=O)c3cnn(C)c3)c2C2CC2)on1	133.8
Cc1ccc(C(=O)N2CC(=O)N(Cc3ccco3)CC(O)C2)cc1 (stereo not given)	118.6
COc1ccccc1OC1(C(=O)O)CCN(c2cnccn2)CC1	-132.5
CN(C)c1nc(N)nc(CN2CCCC2c2cccs2)n1 (stereo not given)	99.23
Cc1ccsc1C(=O)N1CCC2(CC(N(C)c3ccncn3)C2)C1 (stereo not given)	125
CN1CCN(C(=O)c2ccc(=O)n(C)c2)Cc2ccccc21	-3.616
Cc1ccc2cnn(CCC(=O)Nc3c(C)nn(C)c3C)c2c1	-9.349
CCCc1nc(N2CCC(CCO)CC2)c2cnn(C)c2n1	-6.253
Cc1cc(C(=O)NC2CCc3c(ccc(=O)n3CCN(C)C)C2)no1 (stereo not given)	93.45
Cc1cnn(C2CCCN(C(=O)c3cn4cccnc4n3)C2)c1 (stereo not given)	-8.081
CC(=O)NCCNC(=O)c1cc(Br)c2c(c1)OCCO2	-14.07
c1ccc(CC2(CNCc3ncc[nH]3)CCC2)cc1	-10.87
Cc1nc(C)n(CC2CCCN2Cc2nc(N)c3ccccc3n2)n1 (stereo not given)	4.973
CCCc1nc(CN2CCOC(CNc3cccnn3)C2)cs1 (stereo not given)	6.887
